Most compounds without a hit are left out; they make up all but 3.9% or so of the library.
GALK inhibitor: inhibitors of human galactokinase; 0.007% of 270,000 active; Purified GALK, Kinase-Glo residual ATP luminescence; P51570; Potency, µM (titrated, usually from 57.5 µM), most hits filed as inhibitors
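Luminescence from leftover ATP (Ultra-Glo luciferase/luciferin) served as read-out after a 1 h room-temperature reaction of 5 nM GALK with 35 uM ATP and 100 uM galactose.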
Eya2 inh: inhibitors of human Eya2 phosphatase activity | O00167 | recombinant Eya2, OMFP fluorescence dephosphorylation (OMFP is methylfluorescein phosphate) | Potency, µM (highest dose often 76.9 µM), actives largely listed as inhibitors | 0.006% of 330,000 active | AID 488837
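Eya2 protein (added as 0.2 uM solution) was preincubated with compound for 10 min at ambient temperature in 50 mM HEPES pH 7.5, 50 mM NaCl, 5 uM MgCl2, 0.05% BSA, 1 mM DTT. OMFP (added at 50 uM) then reacted 10 min; fluorescence read at 485/525 nm.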
USP2a inh: USP2a (human) protease inhibition. Potency, µM (highest dose often 38.3 µM), usual class: inhibitors. 0.01% of 330,000 active. O75604. AID 463254. USP2 core, Ub-CHOP2 coupled fluorogenic reporter, 485/531
Target sequence (O75604 whole entry, looked up): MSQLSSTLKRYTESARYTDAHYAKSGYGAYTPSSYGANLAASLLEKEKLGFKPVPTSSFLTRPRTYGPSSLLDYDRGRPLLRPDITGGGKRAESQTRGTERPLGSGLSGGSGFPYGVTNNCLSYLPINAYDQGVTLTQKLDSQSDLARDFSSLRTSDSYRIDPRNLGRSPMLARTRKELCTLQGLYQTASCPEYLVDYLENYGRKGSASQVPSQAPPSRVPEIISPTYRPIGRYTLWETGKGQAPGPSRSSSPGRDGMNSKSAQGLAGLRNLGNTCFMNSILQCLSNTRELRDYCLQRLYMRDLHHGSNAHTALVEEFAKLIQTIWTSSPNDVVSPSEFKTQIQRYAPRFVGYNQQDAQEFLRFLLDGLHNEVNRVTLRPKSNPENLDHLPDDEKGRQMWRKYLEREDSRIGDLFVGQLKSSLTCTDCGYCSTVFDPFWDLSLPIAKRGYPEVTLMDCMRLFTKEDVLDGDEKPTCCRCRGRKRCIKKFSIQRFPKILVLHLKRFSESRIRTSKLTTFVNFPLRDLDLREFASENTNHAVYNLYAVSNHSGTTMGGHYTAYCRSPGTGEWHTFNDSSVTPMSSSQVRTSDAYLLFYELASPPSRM
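Deubiquitinase activity read as fluorescence (485/531 nm) after Ub-CHOP2 cleavage activates the enterokinase reporter on its substrate; USP2 core 10nM, Ub-CHOP2 and substrate 25nM each, 30min compound preincubation then 60min RT; data normalized to NEM, curves fitted.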
D1 antagonist: human D1 dopamine receptor antagonism; P21728; HEK293 TREx D1 cells, calcium flux, dopamine EC80; hits give low values; activity change, negative = inhibition, % at 10 µM; 3.2% of 360,000 active; AID 504652; in the data active = activity change below about -30%
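Tetracycline-induced HEK293 T-REx cells with force-coupled D1 receptor were loaded with a no-wash calcium dye. Compound was added after a 10 s baseline and read kinetically for 180 s; EC80 dopamine was then added and calcium flux followed another 180 s.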
D1 ag: activates the human D1 dopamine receptor. activation, % at 2 µM. 1% of 360,000 active. AID 504660. P21728. HEK293 T-REx D1 cells, calcium flux, agonist mode; in the data active = activation above about 30%
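Inducible HEK293 T-REx D1 cells, force-coupled to calcium signalling, were plated at 4000 cells/well with tetracycline and held overnight at 30 C. After no-wash calcium dye loading, compound-evoked calcium rise over 180 s flagged agonists.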
D1 potentiator: potentiators of human D1 dopamine receptor; HEK293 TREx D1 cells, calcium flux, dopamine EC20 potentiation; potentiation, % at 10 µM; 0.036% of 360,000 active; in the data active = potentiation above about 30%
Each line names hits and unclear results; the compound was inactive in the other large screens; ! = a repeat was not active. Unless noted, calls come from the whole dose curve; as a rule, active = well fitted inhibition curve with a large enough effect; inconclusive = small, poorly fitted or top-dose-only effect, or effect the other way; inactive = flat fitted curve, though single readings scatter.

CCOC(=O)c1ccccc1NC(=O)CSc1cn(CC(=O)N2CCCCCC2)c2ccccc12	none (no result: GALK inhibitor, Eya2 inh, USP2a inh)
CC(C)c1cc(=O)oc2c3c4c(cc12)CCCN4CCC3	D1 ag 30
CC(=O)c1ccc(N(CC(=O)NC2CCCCC2)C(=O)c2csnn2)cc1	none
CCOc1ccc(NC(=O)CN(C)C(=O)c2ccc(C3SCCS3)cc2)cc1OCC	D1 antagonist -45 (no result: GALK inhibitor)
CCOc1ccc(NC(=O)N2CCC(c3ccc(C)cc3)C2)cc1 (stereo not drawn)	D1 antagonist -30.9!
CNC(=S)N1N=C(c2ccc(C)cc2)CC1c1ccc(OC)cc1 (stereo not drawn)	D1 antagonist -40.3
COC(=O)c1sc2cc([N+](=O)[O-])cc(SCC(C)C)c2c1N	D1 ag 90.5 (no result: GALK inhibitor)
CCOc1ccccc1CN1CCN(Cc2cc(=O)c3ccccc3[nH]2)CC1CCO (stereo not drawn)	D1 antagonist -36
Cc1ccc(NC(=O)C2CCCN(c3ncnc4onc(C)c34)C2)c(Cl)c1 (stereo not drawn)	D1 antagonist -53.9 (no result: GALK inhibitor, Eya2 inh, USP2a inh)
COC(=O)C1Cc2ccccc2CN1S(=O)(=O)c1ccc(F)cc1 (stereo not drawn)	D1 antagonist -36 (no result: GALK inhibitor)
COc1ccc(CCN2CC(C(=O)OCC(=O)N(C)Cc3ccccc3)CC2=O)cc1OC (stereo not drawn)	D1 antagonist -34.6 (no result: GALK inhibitor)
Cc1ccc(-c2n[nH]c(=S)c3ccccc23)cc1	D1 antagonist -34.9
O=C(Nc1ccc(Cl)cc1)C1CCN(S(=O)(=O)c2ccc(Br)s2)CC1	none (no result: GALK inhibitor, Eya2 inh, USP2a inh)
COc1ccc(Cl)cc1NC(=O)CSc1ccc(-c2sc(C)nc2C)nn1	none (no result: GALK inhibitor, Eya2 inh, USP2a inh)
Cn1nnnc1SCCCNCc1ccc(-c2ccc(F)c(Cl)c2)o1	none (no result: GALK inhibitor, Eya2 inh, USP2a inh)
CCCCN(C)CCCNC(=O)c1cn(CC)c2ccc(S(=O)(=O)N3CCOCC3)cc2c1=O	D1 antagonist -32
CCOc1ccc(-c2noc(CCCC(=O)NC3CCCC3)n2)cc1OC	D1 antagonist -84.9 (no result: D1 potentiator)
CCSc1ncc(Cl)c(C(=O)Nc2ccc(S(=O)(=O)N3CCCCC3CC)cc2)n1 (stereo not drawn)	none (no result: GALK inhibitor, Eya2 inh, USP2a inh)
Oc1ccc(C=NC2CCCCC2)cc1	D1 antagonist -35
NC(=O)[C@@H]1CC2(CC(c3cccc(NC(=O)COc4ccc(Cl)cc4)c3)=NO2)CN1C(=O)COc1ccc(Cl)cc1 (stereo partly drawn)	none
CCOc1ccc(-c2n[nH]c3c2C(c2cccs2)N(c2ccc(Br)cc2)C3=O)cc1 (stereo not drawn)	none (no result: GALK inhibitor, Eya2 inh, USP2a inh)
COc1ccc(OCC(=O)Nc2ccc(N3CCN(C(=O)c4ccco4)CC3)cc2)cc1	none
COc1ccccc1-c1noc(-c2ccc(N3CCN(c4ccccc4)CC3)c([N+](=O)[O-])c2)n1	none (no result: GALK inhibitor, Eya2 inh, USP2a inh)
O=C(CSc1nc2c(c(=O)n1-c1ccc(Cl)cc1)SCC2)NCC1CCCO1 (stereo not drawn)	D1 antagonist -32 (no result: Eya2 inh, USP2a inh)
CCC(C(=O)NCc1ccccc1Cl)n1nc(C)c2sc3ccccc3c2c1=O (stereo not drawn)	none (no result: GALK inhibitor, Eya2 inh, USP2a inh)
Nc1nnc(SCC(=O)OCC(=O)Nc2ccccc2F)s1	D1 antagonist -56
CCn1c(C(=O)N2CCC(C(=O)NCCc3ccc(C)cc3)CC2)cc2sccc21	none (no result: GALK inhibitor, Eya2 inh, USP2a inh)
CCOCCCNC(=O)c1cc2c(=O)[nH]c3ccccc3c2n1C	none (no result: GALK inhibitor, Eya2 inh, USP2a inh)
CCOC(=O)c1c(-c2ccccc2)oc2ccc(NS(=O)(=O)c3ccc(C(C)C)cc3)cc12	none (no result: GALK inhibitor, Eya2 inh, USP2a inh)
O=C(CC1SC(N2CCCCC2)=NC1=O)Nc1cccc(C(F)(F)F)c1 (stereo not drawn)	D1 antagonist -34
O=C(CSC(=S)N1CCSCC1)c1ccc(Cl)cc1	D1 antagonist -46
O=C(Cn1nnc(-c2ccc(Cl)cc2)n1)NC1CC2CCC1C2 (stereo not drawn)	D1 antagonist -34
Cc1ccc(Cl)cc1N1CCN(C(=O)Cn2cnc3nc4c(cc3c2=O)CCCC4)CC1	none (no result: GALK inhibitor, Eya2 inh, USP2a inh)
COc1ccc(C(=O)Nc2cccc(OCc3cc(=O)n4c5c(sc4n3)CCCC5)c2)cc1	D1 antagonist -30 (no result: GALK inhibitor, Eya2 inh, USP2a inh)
COc1ccc(CCNc2nc3cc(OC)c(OC)cc3c3nc(-c4ccccc4)nn23)cc1OC	none (no result: GALK inhibitor, Eya2 inh, USP2a inh)
Cc1ccc(NC(=O)[C@@H](c2ccccc2)N2Cc3ccccc3C2=O)cc1	none (no result: GALK inhibitor, Eya2 inh, USP2a inh)
COc1ccc(CNC(=O)C2CCC(CNS(=O)(=O)c3cccc4nsnc34)CC2)cc1 (stereo not drawn)	D1 antagonist -45.8
COc1ccc(S(=O)(=O)Cc2ccc(C(=O)NCc3ccc(C)cc3)o2)cc1	none
CCN(CC)c1ccc(/C=c2/sc3nnc(-c4ccccc4C)n3c2=O)cc1	D1 ag 31
Cc1ccc(S(=O)(=O)NC(=O)Nc2ccc(C)cn2)cc1	none
O=C(NCCCn1ccnc1)c1cn(-c2ccccc2)nc1-c1ccccc1	D1 antagonist -83 (no result: Eya2 inh, USP2a inh)
CCOC(=O)c1cc2c(n(-c3ccc(Cl)cc3)c1=O)CCCC2=O	D1 antagonist -30
S=C(Nc1ccccc1Cl)N1CCN(c2ccccn2)CC1	D1 antagonist -32
Fc1ccc(CNC(=S)NC2CCCCCC2)cc1	D1 antagonist -36.0
O=C(COc1ccc(Cl)cc1)Nc1ccc2nc(SCC(=O)N3CCOCC3)sc2c1	D1 antagonist -35.9 (no result: GALK inhibitor, Eya2 inh, USP2a inh)
Cc1cc(Cl)ccc1OC(C)c1nnc(N)s1 (stereo not drawn)	D1 antagonist -49
CCOC(=O)C1CCCN(C(=O)COc2ccccc2F)C1 (stereo not drawn)	D1 antagonist -64
CC(=O)c1cc(F)c(N2CCN(C(=O)c3ccco3)CC2)cc1C	D1 antagonist -32
Cc1cc(C(=O)CN2C(=O)NC(C)(c3cccc(Br)c3)C2=O)c(C)n1Cc1ccco1 (stereo not drawn)	D1 antagonist -37
O=C(NC1CCCCC1)c1ccc(CSc2nc3cccnc3n2Cc2ccccc2)cc1	none (no result: GALK inhibitor, Eya2 inh, USP2a inh)
O=C(N/N=C/c1sc(=O)[nH]c1-[n+]1ccc2ccccc2c1)c1ccccc1[O-]	USP2a inh inconclusive, D1 ag 34
CCc1ccccc1N1C(=O)N(Cc2cccc(Cl)c2)c2ccccc2S1(=O)=O	none (no result: GALK inhibitor, Eya2 inh, USP2a inh)
CC1CCCN(CC(O)COCC2COc3ccccc3O2)C1 (stereo not drawn)	none
COc1ccc(NC(=O)Cn2cc(C(=O)C3CCCCC3)c3ccccc32)cc1	none (no result: GALK inhibitor, Eya2 inh, USP2a inh)
COCCNC(=O)c1cn(C)c2ccc(S(=O)(=O)N3CCCC3)cc2c1=O	D1 antagonist -31

From PubChem BioAssay
